Bioassay records (PubChem)
PKA-R1A activ: activates the PKA-R1A holoenzyme complex; 340,000 compounds, 0.083% hits; PKA-R1A dissociation, Cy5-IP20 fluorescence polarization; scaled: DMSO 0%, 113 µM cGMP 100%; AID 504707; P00514+P68181; activation, % at 11.4 µM;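 active = percent activation above the mean of all tested compounds plus 3 SD, cut at about 19% in these data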;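 also: higher means more PKAc released from R1A so a rise in polarization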
pPAFAH FP inh: inhibitors of human plasma PAF acetylhydrolase (pPAFAH). AID 463082. inhibition, % at 3.39 µM. Q13093. 330,000 compounds, 1.5% hits. recombinant pPAFAH, FP-rhodamine probe fluorescence polarization;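 active = inhibition above the mean inhibition across the screen plus 3 SD, cut at about 25% in these data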;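 also: inhibitors block binding of the rhodamine activity-based probe so polarization drops; 0% = enzyme with DMSO and 100% = wells lacking pPAFAH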
PAFAH1B2 inh: PAFAH1B2 (human) inhibition. P68402. recombinant PAFAH1B2, FP-rhodamine activity probe, fluorescence polarization. inhibition, % at 3.39 µM. 340,000 compounds, 1.2% hits. AID 492953;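 active = inhibition above the mean of all tested compounds plus 3 SD, cut at about 24% in these data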;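 also: 0% = enzyme with DMSO and 100% = wells lacking PAFAH1B2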
Target sequence (P68402 whole entry, looked up): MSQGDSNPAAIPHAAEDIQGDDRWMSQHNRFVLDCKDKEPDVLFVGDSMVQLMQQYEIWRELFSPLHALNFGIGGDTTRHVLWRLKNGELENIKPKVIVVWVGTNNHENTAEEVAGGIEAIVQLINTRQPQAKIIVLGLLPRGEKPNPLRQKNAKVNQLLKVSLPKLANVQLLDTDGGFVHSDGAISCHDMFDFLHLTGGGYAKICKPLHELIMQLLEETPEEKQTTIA
PAFAH2 inh: inhibitors of human PAFAH2; 340,000 compounds, 0.99% hits; AID 492956; recombinant PAFAH2, FP-rhodamine activity probe, fluorescence polarization; inhibition, % at 3.39 µM;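 active = inhibition above the mean over all tested compounds plus 3 SD, cut at about 30% in these data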;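 also: inhibitors block probe labeling of enzyme so polarization drops; 0% = enzyme with DMSO and 100% = wells lacking PAFAH2 protein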
PKA-R2B activ: activators of human PKA-R2B complex; activation, % at 11.4 µM; AID 504700; P22694+P31323; PKA-R2B holoenzyme dissociation, Cy5-IP20 fluorescence polarization; R2B truncated from residue 108, S112A mutant; 0% DMSO only, 100% 113 µM cGMP; 340,000 compounds, 0.079% hits;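 active = activation above a cutoff set at the mean over all compounds plus 3 SD, cut at about 18% in these data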;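 also: higher means more holoenzyme dissociation and a rise in polarization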
PAFAH1B3 FP inh: inhibitors of human PAFAH1B3. Q15102. recombinant PAFAH1B3, FP-rhodamine probe, fluorescence polarization. inhibition, % at 3.39 µM. 340,000 compounds, 0.28% hits;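 active = inhibition above the screen-wide average of all tested compounds plus 3 SD, cut at about 25% in these data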;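 also: 0% = enzyme with DMSO only and 100% = wells lacking PAFAH1B3 protein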
Target sequence (Q15102 whole entry, looked up): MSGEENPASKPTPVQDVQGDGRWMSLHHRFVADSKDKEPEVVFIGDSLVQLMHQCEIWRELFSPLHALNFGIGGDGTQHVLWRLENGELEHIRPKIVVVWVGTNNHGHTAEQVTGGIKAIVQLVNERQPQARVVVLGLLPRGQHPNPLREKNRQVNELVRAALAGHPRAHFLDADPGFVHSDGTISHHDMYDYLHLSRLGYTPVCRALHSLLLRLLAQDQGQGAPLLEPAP
PAFAH2 confirm: confirmation of human PAFAH2 inhibitors; 2,300 compounds, 65% hits; inhibition, % at 3.39 µM; recombinant PAFAH2, FP-rhodamine activity probe, fluorescence polarization; shares compounds with PAFAH2 inh;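 active = mean inhibition over three repeats above a set limit taken from the earlier primary screen, cut at about 30% in these data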;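 also: inhibitor blocks binding of rhodamine activity probe so polarization falls; 0% = enzyme with DMSO and 100% = wells lacking PAFAH2 protein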
An asterisk follows results filed as active; . = no result shown. The list is not random: actives were taken first. Their share in the collection is about 2.6%.

SMILES	PKA-R1A activ	pPAFAH FP inh	PAFAH1B2 inh	PAFAH2 inh	PKA-R2B activ	PAFAH1B3 FP inh	PAFAH2 confirm
C=CCOC(=O)c1cc(-c2ccc(/C=C3\C(=O)NC(=O)C(C#N)=C3C)o2)ccc1Cl	5	.	12	42*	7	11	19
COc1ccc2c3c(cccc13)OC2=O	2	4	-3	12	-4	10	.
CCN(CC)c1ccc(/C=N/NC(=O)CCC(=O)NCc2ccccc2)c(O)c1	2	3	10	17	-11	5	.
CCOc1ccc(NC(=O)CN(C)C(=O)c2ccccc2-n2cnnn2)cc1OCC	3	3	0	-1	-7	4	.
O=C(COC(=O)c1ccc(F)cc1F)Nc1ccc(Cl)cn1	-9	14	3	39*	-3	6	31*
COc1ccc(N2CCN(CCCNC(=O)C(=O)c3c[nH]c4ccccc34)CC2)cc1	-7	-1	0	2	3	-2	.
COc1ccc(C(=O)CC(=O)C(=O)Nc2cc(C)ccc2C)cc1	5	2	2	-3	-1	10	.
CCOCCCn1c(SCc2ccccc2)nnc1-c1ccncc1	-7	1	2	-1	-1	4	.
O=C(Nc1ccc(Cl)cn1)c1cccc(S(=O)(=O)N2CCCCC2)c1	1	.	3	-3	-9	2	.
N#Cc1ccc(Cl)cc1NC(=O)COC(=O)c1ccc2c(c1)OCCO2	-7	10	-5	66*	-4	1	68*
Cc1cc(NC(=O)COC(=O)c2ccc(C)c(C)c2)no1	-9	4	-1	52*	-12	4	34*
O=C(NC1CCCCC1)C(c1ccncc1)N(Cc1ccc2c(c1)OCO2)C(=O)c1cnsn1 (configuration not stated)	5	-2	7	33*	9	0	18
O=C(CN1CCCCC1)NC1CCc2cc3c(cc21)CCC3 (configuration not stated)	-3	-2	1	9	-4	12	.
CC1=NOC(=O)/C1=C\c1ccc(-c2ccc(Cl)c(C(=O)O)c2)o1	-16	.	5	49*	-12	19	33*
COc1cc([N+](=O)[O-])ccc1-c1ccc(/C=C2\C(=O)ON=C2c2ccccc2)o1	-2	.	8	30*	-4	6	18
COc1ccc(C(=O)O/N=C(/c2ccccc2)c2ccncc2)cc1	1	5	-2	78*	6	3	71*
CC(=O)c1ccc(NC(=O)CC2S/C(=N/N=C3CCCCCC3)NC2=O)cc1 (configuration not stated)	0	.	7	-3	-7	3	.
COc1cc(OC)cc(C(=O)NNC(=O)C2CCCC2)c1	-6	-1	3	-10	3	2	.
CCSc1nnc(NC(=O)C2Cc3ccccc3CN2S(=O)(=O)CC)s1 (configuration not stated)	-16	8	2	2	-2	3	.
Cc1ccccc1-n1nnnc1SCC(=O)c1c(N)n(C2CC2)c(=O)[nH]c1=O	-1	.	0	-4	-13	7	.
CCc1ccc(/C=C2\Oc3c(ccc(O)c3CN3CCN(C)CC3)C2=O)cc1	8	1	7	58*	1	6	53*
CCCCCCC(=O)O	-7	1	1	-1	-7	10	.
O=C1CC/C=C\C[C@@H](CC(=O)N(CCO)Cc2ccccc2)C(=O)N2CCC[C@H]2CO1	-10	0	8	-4	1	2	.
Cc1ccc(S(=O)(=O)N2CCOCC2)cc1NC(=O)COC(=O)c1ccc(OCc2c(C)noc2C)cc1	2	11	4	44*	0	7	51*
Cc1ccc(C)c(OCCC(=O)Nc2cccc(S(=O)(=O)N3CCCCC3)c2)c1	-2	-1	-4	-10	-12	1	.
SMILES	PKA-R1A activ	pPAFAH FP inh	PAFAH1B2 inh	PAFAH2 inh	PKA-R2B activ	PAFAH1B3 FP inh	PAFAH2 confirm
N#Cc1ccccc1NC(=O)COC(=O)/C=C/c1ccc(S(=O)(=O)N2CCOCC2)cc1	9	6	2	51*	-7	5	31*
C[C@@H]1CN([C@H](C)CO)C(=O)CCCn2nncc2CO[C@@H]1CN(C)C(=O)C1CC1	-7	.	.	.	-2	.	.
O=C1c2cccc(O)c2C(=O)c2c(O)cc(CO)cc21	.	10	.	.	.	.	.
C[C@H]1CN([C@@H](C)CO)C(=O)c2cccc(NC(=O)Nc3ccc(C(F)(F)F)cc3)c2O[C@@H]1CN(C)S(=O)(=O)c1ccc(Cl)cc1	-8	1	3	-29	-2	-42	.
Cc1cnc(CN(C)C(=O)c2ccc3oc(Cc4ccccc4)nc3c2)[nH]1	-1	-3	4	4	7	6	.
CN(C)S(=O)(=O)c1ccc(Cl)c(NC(=O)COC(=O)c2ccc(O)cc2)c1	1	14	2	59*	-7	7	55*
COc1cc(-c2cccs2)cc(=O)c2c(C)oc(C)c12	-2	22	4	32*	0	7	6
Nc1nc(SCc2ccc(Br)cc2)n[nH]1	-2	4	15	1	8	14	.
Cc1cc(C(=O)OCC(=O)Nc2cc(S(=O)(=O)N(C)C)ccc2C)c(C)o1	.	5	.	.	.	.	.
Cc1nn(-c2ccccc2)c(C)c1C(=O)OCC(=O)Nc1ccc2c(c1)OCO2	-22	6	-1	35*	-13	7	30*
Cc1ccnc(N=Cc2nc(-c3ccccc3Br)oc2O)c1	-4	0	2	63*	-1	10	60*
CC1CCCC(NC(=O)COC(=O)c2cc3ccccc3oc2=O)C1C (configuration not stated)	8	-6	12	37*	-7	10	21
O=C(C[n+]1cccc(Br)c1)c1ccc(-c2ccccc2)cc1	5	8	4	1	0	2	.
O=C(c1ccc(COc2ccc(Cl)cc2Cl)o1)N1CCCC1	0	.	6	30*	-5	-9	29
CCCCCCCCCCC[C@@H](C[C@@H]1OC(=O)[C@H]1CCCCCC)OC(=O)[C@H](CC(C)C)NC=O	-10	93*	10	80*	-2	3	79*
COc1cc2c(cc1OC)-c1cc(NCc3ccccn3)nc(=O)n1CC2	-10	9	-4	31*	-5	2	16
Cc1ccccc1/C=C1\SC(=S)N(/N=C/c2cc([N+](=O)[O-])ccc2O)C1=O	-14	8	13	32*	-14	5	16
